Bioassay records from PubChem BioAssay.
This is a sample that favours compounds with a hit; in the whole collection about 10% have one here.
MCF10A rereplic: DNA re-replication induction in MCF 10a cells; MCF 10A DNA re-replication, Hoechst nuclear intensity, 48 h; Potency, µM (series often up to 46.1 µM), actives largely listed as activators; 350,000 tested, 2.9% active; further: nearly all actives have a fitted effect of over 50% in size
Gal4-VP16 FLuc: Gal4-VP16 reporter inhibition counter-screen; Drosophila S2 Gal4-VP16 UAS-luciferase, luminescence, 20 h; Potency, µM (titrated, usually from 53.6 µM), usual class: inhibitors; 310,000 tested, 3.5% active; AID 2546;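 further: Gal4-VP16 expression switched on by copper sulfate through the metallothionein promoter; nearly all actives have a fitted effect of over 50% in size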
ELG1 repair inh: ELG1-dependent DNA repair inhibition; HEK293T ELG1-luciferase reporter, luminescence, 16 h; DNA damage induced by 5-fluorouridine; Potency, µM (top dose mostly 46.1 µM), hits mostly inhibitors; 330,000 tested, 2.3% active; AID 504467; further: nearly all actives have a fitted effect of over 55% in size
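Step one: seed 2,000 cells per well. Step two: pin-transfer compound or DMSO alongside 5-fluorouridine. Step three: incubate 16 hr, 37 °C, 5% CO2. Step four: add ONE-Glo, wait 30 min, read luminescence.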
RORgamma inh: ROR gamma (mouse) transcription inhibition | Drosophila S2 Gal4-RORgamma UAS-luciferase reporter, 20 h | 310,000 tested, 5.4% active | P51450 | Potency, µM (top dose mostly 53.6 µM), usual class: inhibitors; further: nearly all actives have a fitted effect of over 60% in size
Target sequence (P51450 whole entry, looked up, the tested form may be a part): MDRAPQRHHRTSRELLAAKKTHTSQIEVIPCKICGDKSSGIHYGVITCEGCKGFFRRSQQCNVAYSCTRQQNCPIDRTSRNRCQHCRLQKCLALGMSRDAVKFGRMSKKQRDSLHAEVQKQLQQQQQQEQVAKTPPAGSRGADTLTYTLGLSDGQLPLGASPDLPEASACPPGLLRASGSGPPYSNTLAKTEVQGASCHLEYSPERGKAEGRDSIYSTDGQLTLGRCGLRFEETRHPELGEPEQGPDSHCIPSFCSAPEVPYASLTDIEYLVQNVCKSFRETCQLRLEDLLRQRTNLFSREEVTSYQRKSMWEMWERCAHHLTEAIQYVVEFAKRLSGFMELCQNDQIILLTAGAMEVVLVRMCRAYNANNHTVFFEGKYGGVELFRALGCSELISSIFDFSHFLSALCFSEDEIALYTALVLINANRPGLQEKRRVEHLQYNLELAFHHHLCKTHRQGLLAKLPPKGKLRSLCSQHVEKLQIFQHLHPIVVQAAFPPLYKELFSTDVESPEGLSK
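A Gal4/UAS one-hybrid system in insect cells: metallothionein-promoter Gal4–ROR gamma fusion plus Photinus luciferase reporter. Copper sulfate 700 uM final, 20 hr ambient incubation, luminescent detection after 10 min with reagent.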
SW480 rerep: DNA re-replication induction in SW480 cells; SW480 DNA re-replication, Hoechst DNA content imaging, 48 h; 340,000 tested, 1.8% active; AID 624297; Potency, µM (highest dose often 46.1 µM), usual class: activators; further: nearly all actives have a fitted effect of over 55% in size
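DNA re-replication was detected as more nuclei of elevated Hoechst intensity after 48 hr exposure to compound (23 nL pinned per well of 250 cells).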
Hits are given with their value. The call rests on the fitted dose curve; in most records, active means well fitted curve in the direction sought with a large enough effect; inconclusive means small, poorly fitted or top-dose-only effect, or another doubt; inactive means no such curve, though single readings can be large; an effect the other way counts as inactive or inconclusive.

Results for O=C(NC(=S)Nc1cccc([N+](=O)[O-])c1)c1ccccc1 ?
MCF10A rereplic: inactive; Gal4-VP16 FLuc: inactive; ELG1 repair inh: inconclusive; RORgamma inh: inconclusive; SW480 rerep: inactive

How did Cn1nc(CC(=O)NCc2ccc(C(F)(F)F)cc2)c2ccccc2c1=O do in these assays?
MCF10A rereplic: inconclusive; Gal4-VP16 FLuc: inconclusive; ELG1 repair inh: inconclusive; RORgamma inh: inactive; SW480 rerep: inactive

How did O=C(O)c1cc(N/N=C/c2ccc(N3CCOCC3)cc2)ccc1Cl do in these assays?
MCF10A rereplic: inactive; Gal4-VP16 FLuc: inconclusive; ELG1 repair inh: inconclusive; RORgamma inh: 7.08µM; SW480 rerep: inconclusive

Results for Cn1c(NC(=S)Nc2ccccc2)nc2ccccc21 ?
MCF10A rereplic: inactive; Gal4-VP16 FLuc: 1µM; ELG1 repair inh: inconclusive; RORgamma inh: 0.501µM; SW480 rerep: inactive

How did C=CCn1c(SCc2c(C)noc2C)nc2ccccc2c1=O do in these assays?
MCF10A rereplic: 7.3µM; Gal4-VP16 FLuc: inactive; ELG1 repair inh: inactive; RORgamma inh: inconclusive; SW480 rerep: 0.65µM

Results for O=C(CSc1nc(-c2ccco2)cc(C(F)(F)F)n1)Nc1ccccc1C(F)(F)F ?
MCF10A rereplic: inactive; Gal4-VP16 FLuc: inactive; ELG1 repair inh: inactive; RORgamma inh: inactive; SW480 rerep: inactive

What do the screens show for `CC1CCc2nc(N)c(C#N)c(-c3ccncc3)c2C1` (stereo unspecified)?
MCF10A rereplic: inactive; Gal4-VP16 FLuc: inactive; ELG1 repair inh: inactive; RORgamma inh: inactive; SW480 rerep: inactive

Results for COc1ccc(CNC(=S)Nc2ccc(F)c(Cl)c2)cc1OC ?
MCF10A rereplic: inactive; Gal4-VP16 FLuc: inactive; ELG1 repair inh: inconclusive; RORgamma inh: 11µM; SW480 rerep: inactive

What do the screens show for `O=c1[nH]cnc2scc(-c3cccs3)c12`?
MCF10A rereplic: inactive; Gal4-VP16 FLuc: inactive; ELG1 repair inh: inactive; RORgamma inh: inactive; SW480 rerep: inactive

How did CNC(=S)Nc1ccc(OCc2ccccc2)cc1 do in these assays?
MCF10A rereplic: inactive; Gal4-VP16 FLuc: inconclusive; ELG1 repair inh: inconclusive; RORgamma inh: 4µM; SW480 rerep: inactive

What do the screens show for `COc1cc(-c2nnc(SCC(=O)N3c4ccccc4Sc4ccccc43)o2)cc(OC)c1OC`?
MCF10A rereplic: inconclusive; Gal4-VP16 FLuc: inactive; ELG1 repair inh: 7.3µM; RORgamma inh: inactive; SW480 rerep: inactive

How did COC(=O)c1[nH]c2ccccc2c1NC(=O)CN1CCC(C(N)=O)(N2CCCCC2)CC1 do in these assays?
MCF10A rereplic: inactive; Gal4-VP16 FLuc: inactive; ELG1 repair inh: 6.51µM; RORgamma inh: inactive; SW480 rerep: inactive

How did COc1ccc(Oc2ncc3ncc(=O)n(-c4ccc(OC)cc4)c3n2)cc1 do in these assays?
Gal4-VP16 FLuc: inactive; RORgamma inh: inactive

Results for CCOC(=O)c1cnc(-n2cc(C)cn2)nc1Nc1ccccc1OCC ?
MCF10A rereplic: inactive; Gal4-VP16 FLuc: inactive; ELG1 repair inh: inconclusive; RORgamma inh: 1.8µM; SW480 rerep: inactive

How did CCn1c2ccc(OC)cc2c2nc3ccccc3nc21 do in these assays?
MCF10A rereplic: inactive; Gal4-VP16 FLuc: inconclusive; ELG1 repair inh: inconclusive; RORgamma inh: inactive; SW480 rerep: inactive

Results for O=C(c1ccc(Cn2c(=S)[nH]c3ccccc3c2=O)cc1)N1CCN(c2ccccn2)CC1 ?
MCF10A rereplic: inconclusive; Gal4-VP16 FLuc: inconclusive; ELG1 repair inh: 10µM; RORgamma inh: 11µM; SW480 rerep: inconclusive

Results for COc1cc(/C=N/NC(=S)Nc2cccc(S(=O)(=O)N(C)C)c2)ccc1O ?
MCF10A rereplic: inactive; Gal4-VP16 FLuc: 3.5µM; ELG1 repair inh: inconclusive; RORgamma inh: 3.5µM; SW480 rerep: inactive

Results for Cc1ccc(/C=C/C(=O)NC2=NCCS2)cc1 ?
MCF10A rereplic: inactive; Gal4-VP16 FLuc: inconclusive; ELG1 repair inh: inconclusive; RORgamma inh: 11.2µM; SW480 rerep: inactive

How did Cc1cc(C(=O)NC2CCCc3c2cnn3-c2ccc(C(C)(C)C)cc2)n[nH]1 (stereo unspecified) do in these assays?
MCF10A rereplic: inactive; Gal4-VP16 FLuc: inconclusive; ELG1 repair inh: inconclusive; RORgamma inh: inactive; SW480 rerep: inactive

What do the screens show for `CCOC(=O)C1=C(C)N(c2ccc(OC)cc2)C(=O)/C1=C\c1ccc(O)c(OCC)c1`?
MCF10A rereplic: inconclusive; Gal4-VP16 FLuc: inconclusive; ELG1 repair inh: inactive; RORgamma inh: inconclusive; SW480 rerep: inactive

Results for CC[C@@H](C)[C@H](CN[C@H](CNC)C(C)C)NC[C@@H](C)c1ccc(CC(C)C)cc1 ?
MCF10A rereplic: inconclusive; Gal4-VP16 FLuc: inconclusive; ELG1 repair inh: inactive; RORgamma inh: 10µM; SW480 rerep: inconclusive

What do the screens show for `CCN(CC)Cc1c(C(=O)N/N=C/c2ccccn2)nnn1-c1nonc1N`?
MCF10A rereplic: inactive; Gal4-VP16 FLuc: inactive; ELG1 repair inh: inactive; RORgamma inh: inactive; SW480 rerep: inactive

How did CC(CNC(=O)c1cc(COc2ccc3ncccc3c2)on1)c1ccccc1 (stereo unspecified) do in these assays?
MCF10A rereplic: inconclusive; Gal4-VP16 FLuc: 10µM; ELG1 repair inh: 10.3µM; RORgamma inh: inconclusive; SW480 rerep: inactive

How did C/C(=N\NC(=O)c1nnn(-c2nonc2N)c1-c1cccs1)c1cccc(O)c1 do in these assays?
MCF10A rereplic: inactive; Gal4-VP16 FLuc: inactive; ELG1 repair inh: inactive; RORgamma inh: inactive; SW480 rerep: inactive

Results for COC(=O)c1sccc1NC(=S)Nc1cc(C)ccc1OC ?
MCF10A rereplic: inactive; Gal4-VP16 FLuc: 15.8µM; ELG1 repair inh: inactive; RORgamma inh: 8.91µM; SW480 rerep: inactive

Results for O=C(Nc1ccc(Cl)c(Cl)c1)Nc1cc(C(=O)NC2CC2)ccc1Cl ?
Gal4-VP16 FLuc: inconclusive; ELG1 repair inh: 26µM; RORgamma inh: inactive

How did O=C(O)c1ccc(NNC(=S)Nc2cc(C(F)(F)F)ccc2Cl)cc1 do in these assays?
MCF10A rereplic: inactive; Gal4-VP16 FLuc: inconclusive; ELG1 repair inh: inconclusive; RORgamma inh: 3.2µM; SW480 rerep: inactive

How did O=C(CSCc1ccc(Cl)cc1)Nc1nccs1 do in these assays?
MCF10A rereplic: inactive; Gal4-VP16 FLuc: inactive; ELG1 repair inh: inconclusive; RORgamma inh: 14µM; SW480 rerep: inactive

Results for CCn1cc(CNC(=S)Nc2cccc3ccccc23)cn1 ?
MCF10A rereplic: inactive; Gal4-VP16 FLuc: inactive; ELG1 repair inh: inactive; RORgamma inh: inconclusive; SW480 rerep: inactive

Results for C/C=C1\C(=O)C[C@H]2[C@@H]3CCC4=CC(=O)CC[C@]4(C)[C@H]3CC[C@]12C ?
Gal4-VP16 FLuc: inactive; RORgamma inh: inactive

How did Cc1cc(C(=O)NCCC2=CCCCC2)c(C)o1 do in these assays?
MCF10A rereplic: inconclusive; Gal4-VP16 FLuc: inconclusive; ELG1 repair inh: inconclusive; RORgamma inh: 10µM; SW480 rerep: inconclusive
